C diff growth: C. difficile growth inhibition | Clostridium difficile clinical isolate growth, OD600, 24 h; active compounds read low | AID 1259249 | 0.25% of 86,000 active | growth activity, negative = inhibition, % at 16 µg/mL (by protocol);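 active means mean growth activity at or below -80% and every replicate also at or below -80%; inconclusive means mean at or below -80% but some replicate above -80%; inactive means mean growth activity above -80%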
Pf Dd2 growth: P. falciparum Dd2 growth inhibition | SYBR Green, 72 h; active compounds read low | activity change, % at 10 µM | AID 1159554 | 2.3% of 94,000 active; in the data active means activity change below about -80%; inconclusive means no clear call, values can overlap the other calls
T cruzi growth-1: inhibitors of T. cruzi proliferation; AID 624255; inhibition, % at 8.34 µM; T. cruzi beta-gal in NIH3T3, GalScreen luminescence, 90 h; 5.9% of 77,000 active;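 active means mean inhibition above about 93%, with at least 55% of replicates each passing it, limit read from the data, passing the limit was not always enough; inconclusive means only one of those two conditions holds; inactive means neither condition holds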
T cruzi growth-2: inhibitors of T. cruzi proliferation | 72% of 5,600 active | T. cruzi beta-gal in NIH3T3, GalScreen luminescence, 90 h | shares compounds with T cruzi growth-1 | inhibition, % at 8.35 µM | AID 651739;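 active means mean replicate inhibition above about 95% and at least 55% of replicates individually reaching it, limit read from the data; inconclusive means only one of the two criteria is met; inactive means neither criterion is met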
T cruzi growth-3: inhibitors of T. cruzi proliferation. T. cruzi beta-gal in NIH3T3, GalScreen luminescence, 90 h. 21% of 5,600 active. AID 651740. inhibition, % at 2.09 µM. shares compounds with T cruzi growth-1;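 active means mean inhibition above about 95%, with at least 55% of replicates also reaching it, limit read from the data; inconclusive means meets just one of the two conditions; inactive means meets neither condition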
NIH3T3 tox: cytotoxicity in mouse NIH/3T3 fibroblasts. NIH/3T3 viability, CellTiter-Glo ATP luminescence, 90 h. shares compounds with T cruzi growth-1. cytotoxicity (signal decrease), % at 8.35 µM. 14% of 5,600 active;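 active means mean signal decrease across replicates above about 35% based on untreated-well scatter, with enough replicates individually passing, limit read from the data; inconclusive means no rule stated though some were filed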
3T3 cytotox 2: NIH/3T3 (mouse) viability loss; NIH/3T3 viability, CellTiter-Glo ATP luminescence, 90 h; 56% of 5,600 active; shares compounds with T cruzi growth-1; AID 651744; inhibition, % at 24.9 µM;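 active means mean loss of cell viability signal at or above a set limit, and enough replicates individually reaching it; inconclusive means meets only the mean limit or only the replicate share; inactive means meets neither condition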
Of the large screens only hits and unclear results are named; the others gave an inactive call (follow-up assays come after a bar, where shown). Compounds with a hit are over-represented: about 6.7% of the library has one in this group of screens.

Cc1ccccc1-c1ccc([C@H]2[C@@H](CO)N3CCCCN(S(=O)(=O)c4cn(C)cn4)C[C@H]23)cc1	T cruzi growth-1 102 | T cruzi growth-2 inactive | T cruzi growth-3 inactive | NIH3T3 tox inactive | 3T3 cytotox 2 44
N#Cc1cccc(-c2ccc3c(c2)[C@@H]2[C@@H](CCN2Cc2cncnc2)[C@@H](CO)N3)c1	T cruzi growth-1 105 | T cruzi growth-2 inactive | T cruzi growth-3 inactive | NIH3T3 tox inactive | 3T3 cytotox 2 inactive
O=C(Nc1ccccc1)N1CCCCN2[C@H](CO)[C@@H](c3ccc(C#Cc4ccccc4)cc3)[C@@H]2C1	T cruzi growth-1 109 | T cruzi growth-2 inactive | T cruzi growth-3 103 | NIH3T3 tox inconclusive | 3T3 cytotox 2 104
O=C(Nc1ccccc1F)N[C@@H]1CC[C@H](CCNS(=O)(=O)c2ccc(Cl)cc2)O[C@@H]1CO	none (no result: C diff growth)
O=C(C[C@@H]1CC[C@@H]2[C@H](COC[C@H](O)CN2S(=O)(=O)c2ccc(F)cc2)O1)NCC1CCCCC1	T cruzi growth-1 inconclusive (no result: Pf Dd2 growth) | T cruzi growth-2 inactive | T cruzi growth-3 inactive | NIH3T3 tox inactive | 3T3 cytotox 2 inactive
COc1ccc(-c2ccc([C@H]3[C@H](C#N)N(C(=O)C4CC4)[C@H]3CO)cc2)cc1	none
C[C@@H]1CN([C@@H](C)CO)C(=O)c2cc(NS(=O)(=O)c3ccc(F)cc3)ccc2O[C@H]1CN(C)Cc1ccc(-c2ccccc2)cc1	T cruzi growth-1 inconclusive | T cruzi growth-2 106 | T cruzi growth-3 inactive | NIH3T3 tox inactive | 3T3 cytotox 2 103
CCCC(=O)Nc1ccc2c(c1)C(=O)N(C)[C@H]1CC[C@H](CC(=O)NCC3CCCCC3)O[C@@H]1CO2	none
C[C@H](CO)N1C[C@H](C)[C@H](CN(C)C(=O)C2CCCCC2)Oc2ncc(C#CCc3ccccc3)cc2C1=O	none
C[C@@H]1CCCCO[C@@H](CN(C)C(=O)Nc2ccc3c(c2)OCO3)[C@H](C)CN([C@H](C)CO)C(=O)c2cc(NC(=O)Nc3cccc4ccccc34)ccc2O1	none (no result: T cruzi growth-1)
C[C@H]1CCCCO[C@H](CN(C)Cc2ccc3c(c2)OCO3)[C@@H](C)CN([C@@H](C)CO)C(=O)c2cc(NC(=O)Nc3cccc4ccccc34)ccc2O1	none
COc1ccc(S(=O)(=O)Nc2ccc3c(c2)C(=O)N([C@@H](C)CO)C[C@@H](C)[C@@H](CN(C)Cc2ccc4c(c2)OCO4)OCCCC[C@@H](C)O3)cc1	none
CCC(=O)NC[C@H]1[C@H](c2ccc(C3=CCCC3)cc2)[C@@H](CO)N1C(C)=O	none
CCC(=O)NC[C@@H]1[C@@H](c2ccc(C3=CCCC3)cc2)[C@H](CO)N1C(C)=O	none
CC(C)C#Cc1cnc2c(c1)C(=O)N([C@H](C)CO)C[C@H](C)[C@H](CN(C)Cc1cccc(F)c1)O2	none
Cc1noc(C)c1S(=O)(=O)Nc1ccc2c(c1)C(=O)N([C@@H](C)CO)C[C@H](C)[C@H](CN(C)Cc1ccc(C(=O)O)cc1)OCCCC[C@H](C)O2	none
C[C@@H]1CN([C@@H](C)CO)C(=O)c2cccc(NC(=O)C3CC3)c2O[C@@H]1CN(C)Cc1ccc(C(=O)Nc2ccccc2N)cc1	none
Cn1cnc(S(=O)(=O)N2CC[C@@H]3[C@@H](CO)Nc4ccc(-c5ccccc5)cc4[C@@H]32)c1	T cruzi growth-1 104 | T cruzi growth-2 96 | T cruzi growth-3 inactive | NIH3T3 tox inactive | 3T3 cytotox 2 inactive
COc1ccc(NC(=O)Nc2ccc3c(c2)[C@@H]2C[C@@H](CC(=O)NCCc4ccccc4)O[C@H](CO)[C@@H]2O3)cc1	T cruzi growth-1 133 | T cruzi growth-2 105 | T cruzi growth-3 inactive | NIH3T3 tox inactive | 3T3 cytotox 2 inactive
Cc1noc(C)c1NC(=O)Nc1ccc2c(c1)C(=O)N([C@@H](C)CO)C[C@H](C)[C@H](CN(C)Cc1ccncc1)OCCCC[C@H](C)O2	none
C[C@H](CO)N1C[C@H](C)[C@@H](CN(C)C(=O)C2CCCCC2)OCCCC[C@H](C)Oc2ccc(NS(C)(=O)=O)cc2C1=O	none
C/C=C/c1ccc2c(c1)O[C@H](CN(C)C(=O)Nc1ccc(C(F)(F)F)cc1)[C@@H](C)CN([C@@H](C)CO)S2(=O)=O	T cruzi growth-1 101 | T cruzi growth-2 inactive | T cruzi growth-3 inactive | NIH3T3 tox 73 | 3T3 cytotox 2 98
CC(C)CC#Cc1cnc2c(c1)C(=O)N([C@H](C)CO)C[C@H](C)[C@@H](CN(C)Cc1cccc(F)c1)O2	T cruzi growth-1 112 | T cruzi growth-2 106 | T cruzi growth-3 inactive | NIH3T3 tox inactive | 3T3 cytotox 2 107

Compound activity: PubChem, Broad Institute
